{
  "source": "the supplement of paper PMC9694430",
  "data": [
    {"test_system": "LOC_OS03G04050-cb001", "assay": "thermal shift delta Tm vs DMSO control; higher = stronger stabilization (binding)", "details": "12.5 µM; protein concentration 2 µM", "method_in_brief": "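Heating from 25°C to 95°C at 0.05°C/s, fluorescence was recorded for 19.5 μl wells of 2 μM E. coli-expressed, purified rice kinase domain in 100 mM potassium phosphate pH 7.5, 150 mM NaCl, 10% glycerol and 5 × SYPRO Orange with compound in DMSO. Boltzmann fits gave melting temperatures for this differential scanning fluorimetry assay. The shift reported is the mean of three replicates against the DMSO-only protein.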", "units": {"thermal shift delta Tm": "°C"}, "values": [
      {"smiles": "C[C@H]1CNC(=O)c2cnn3ccc(nc23)N[C@H](C)c2cc(F)ccc2O1", "thermal shift delta Tm": 0.53},
      {"smiles": "Cn1cc(-c2ccc3c(c2)CCN3C(=O)Cc2cccc(C(F)(F)F)c2)c2c(N)ncnc21", "thermal shift delta Tm": 0.45},
      {"smiles": "Cn1c(=O)c(F)c(Nc2ccc(I)cc2F)c2c(=O)n(C[C@@H](O)CO)cnc21", "thermal shift delta Tm": 0.51},
      {"smiles": "CNC(=O)c1cccc(-c2ccc3c(N4CCOC[C@@H]4C)nc(N4CCOC[C@@H]4C)nc3n2)c1", "note": "[Vistusertib (AZD2014)]", "thermal shift delta Tm": 0.18},
      {"smiles": "Cc1nc(Nc2cnn(C3CCNCC3)c2)nc2c1N(C)C(=O)c1cc3ccccc3cc1N2C", "thermal shift delta Tm": 0.18},
      {"smiles": "COc1cc2/c(=N/c3ccc(Br)cc3F)nc[nH]c2cc1OCC1CCN(C)CC1", "note": "[Vandetanib (ZD6474)]", "thermal shift delta Tm": 0.67},
      {"smiles": "CCn1c(C(=O)N(C2CC2)C2CC2)cc2c3c(ncn3C)c(Nc3cc(C)n(C)n3)nc21", "thermal shift delta Tm": 0.44},
      {"smiles": "OCCn1cc(-c2cnc3nnn(Cc4ccc5ncccc5c4)c3n2)cn1", "thermal shift delta Tm": 0.84},
      {"smiles": "N#CC[C@H](C1CCCC1)n1cc(-c2ncnc3[nH]ccc23)cn1", "thermal shift delta Tm": 0.15},
      {"smiles": "CCn1nc(C2CCN(C(=O)CCO)CC2)nc1-c1cnc(N)c(-c2nnc(C(C)(C)C)o2)n1", "thermal shift delta Tm": 0.43},
      {"smiles": "CC(C)(C)c1cc(NC(=O)Nc2ccc(Oc3ccnc4[nH]c(=O)cnc34)cc2F)n(-c2ccccc2)n1", "thermal shift delta Tm": 0.21},
      {"smiles": "CO[C@H]1CC[C@H](N2C(=O)CNc3ncc(-c4ccc(C(C)(C)O)nc4)nc32)CC1", "thermal shift delta Tm": 0.09},
      {"smiles": "CC[C@@H]1C(=O)N(C)c2cnc(Nc3ccc(C(=O)N[C@H]4CC[C@H](N5CCN(CC6CC6)CC5)CC4)cc3OC)nc2N1C(C)C", "note": "[Volasertib (BI 6727)]", "thermal shift delta Tm": 0.68}
    ]}
  ]
}
